Bioassay records as filed in PubChem.
IL-1B inflam inh: qHTS for Inhibitors of Inflammasome Signaling: IL-1-beta AlphaLISA Primary Screen. activity change, % at 57.5 µM. 360,000 tested, 4.7% active. THP-1 LPS/ATP IL-1B secretion, AlphaLISA, 16 h; active compounds read low; in the data active means activity change below about -50%; inconclusive means mostly about -30% to -49%; further: on the % scale 0 is the no-effect control and ±100 the full control effect
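Secreted IL-1B measured by AlphaLISA bead assay after 16 h compound exposure of THP-1 cells; compounds (final up to 57.5 uM) added 1 h before LPS (250 ng/mL) and ATP (1.25 mM) stimulation; lower signal means less secretion.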
HepG2 tox: qHTS for Inhibitors of TGF-b: Cytotox Counterscreen; HepG2 CAGA-GFP viability, ATP luminescence, 18 h; 410,000 tested, 0.76% active; Potency, µM (doses to about 46.1 µM), without a hit: at the highest dose activity change, negative = cytotoxicity, hits mostly cytotoxic; further: potency means the concentration at half of the fitted maximal effect
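CellTiter-Glo luminescence gave cytotoxicity after 18 hours at 37 degrees C. The cells were HepG2 CAGA-GFP in 1% FBS DMEM, stimulated with 500 pg/mL TGF-beta after compound addition. %Activity was normalised to no-cell wells (complete cell-killing) and DMSO (no toxicity), and curves were fitted and classified.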
TDP1 inh: qHTS Assay for Inhibitors of Tyrosyl-DNA Phosphodiesterase (TDP1). Tyrosyl-DNA phosphodiesterase 1 (Homo sapiens), Q9NUW8. recombinant TDP1, AlphaScreen DNA substrate cleavage. Potency, µM (doses to about 130 µM), without a hit: at the highest dose activity change, negative = inhibition, hits mostly inhibitors. 350,000 tested, 0.28% active. AID 485290, 2010; further: potency means the concentration at half of the fitted maximal effect; on the % scale 0 is the no-effect control and ±100 the full control effect; nearly all actives have a fitted effect of over 40% in size
Target sequence (Q9NUW8 whole entry, looked up): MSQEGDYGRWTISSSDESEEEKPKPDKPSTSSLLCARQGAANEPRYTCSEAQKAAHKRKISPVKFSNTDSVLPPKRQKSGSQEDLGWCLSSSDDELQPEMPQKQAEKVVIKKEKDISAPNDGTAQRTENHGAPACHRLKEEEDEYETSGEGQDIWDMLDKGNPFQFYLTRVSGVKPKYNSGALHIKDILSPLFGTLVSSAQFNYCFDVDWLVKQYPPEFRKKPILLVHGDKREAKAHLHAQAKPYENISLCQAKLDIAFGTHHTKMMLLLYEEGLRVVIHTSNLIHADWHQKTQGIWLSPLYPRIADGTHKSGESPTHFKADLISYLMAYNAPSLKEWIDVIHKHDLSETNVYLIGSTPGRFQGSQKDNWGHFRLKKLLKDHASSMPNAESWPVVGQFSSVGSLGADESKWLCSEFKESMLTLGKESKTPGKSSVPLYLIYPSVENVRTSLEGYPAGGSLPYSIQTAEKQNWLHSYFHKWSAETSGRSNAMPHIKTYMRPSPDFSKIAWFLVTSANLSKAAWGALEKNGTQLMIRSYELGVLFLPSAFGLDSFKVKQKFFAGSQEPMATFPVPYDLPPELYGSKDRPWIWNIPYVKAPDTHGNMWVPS
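Tdp1 1 nM final; 15 min RT w/ cpd; substrate 15 nM, 5 min; beads 10 ug/ml, 10 min; AlphaScreen read. Neg ctrl: no enzyme.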
DT40 TDP1 no CPT: qHTS for Inhibitors of human tyrosyl-DNA phosphodiesterase 1 (TDP1): qHTS in cells in absence of CPT; 420,000 tested, 15% active; DT40 Tdp1-/- hTDP1 cells, no CPT, ATP luminescence, 48 h; Potency, µM (highest dose often 46.2 µM), for the others: at the highest dose activity change, negative = growth inhibition, hits mostly inhibitors; AID 686978, 2013; further: potency means the concentration at half of the fitted maximal effect; on the % scale 0 is the no-effect control and ±100 the full control effect; nearly all actives have a fitted effect of over 55% in size
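Growth kinetics read by CellTiter-Glo luminescence after ≥48 hr at 37 °C. Cells: DT40 Tdp1-/- stably carrying human TDP1, 400 per well, compound exposure in the absence of CPT (DMSO vehicle).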
TGFb SMAD3 inh: qHTS for Inhibitors of TGF-b; HepG2 CAGA-GFP TGF-b/SMAD3 reporter, GFP fluorescence, 18 h; TGF-beta stimulated, 500 pg/mL final; Potency, µM (series often up to 46.1 µM), inactives show at the top dose activity, negative = inhibition, actives largely listed as inhibitors; 410,000 tested, 1.2% active; AID 588855, 2011; further: potency means the concentration at half of the fitted maximal effect; on the % scale 0 is the no-effect control and ±100 the full control effect; nearly all actives have a fitted effect of over 65% in size
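Per well, imaged GFP fluorescence of HEPG2 CAGA-GFP cells gives the signal; cells get compound, then TGF-beta (500 pg/mL final), 18 h at 37 degrees C; %Activity versus -TGF-beta and +DMSO controls.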
TDP1 cell CPT: qHTS for Inhibitors of human tyrosyl-DNA phosphodiesterase 1 (TDP1): qHTS in cells in presence of CPT; chicken DT40 Tdp1-/-;hTDP1 cells + 20 nM CPT, ATP luminescence, 48 h; Potency, µM (titrated, usually from 46.2 µM), without a hit: top-dose activity change, negative = growth inhibition, most hits filed as inhibitors; 420,000 tested, 12% active; AID 686979, 2013; further: potency means the concentration at half of the fitted maximal effect; on the % scale 0 is the no-effect control and ±100 the full control effect; nearly all actives have a fitted effect of over 55% in size
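Chicken DT40 Tdp1-/- cells complemented with human TDP1, 400 cells/well, exposed to compounds plus 20 nM camptothecin for at least 48 h at 37 C; viability read as ATP content by CellTiter-Glo luminescence.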
An asterisk follows results filed as active; ? = inconclusive; . = not tested or not shown; [ ] = remark or other dose. Hits are enriched below; roughly 19% of the tested compounds scored in any of these assays. Unless noted, the call rests on the fitted dose curve; in most records, active means well fitted curve in the direction sought with a large enough effect; inconclusive means small, poorly fitted or top-dose-only effect, or another doubt; inactive means no such curve, though single readings can be large; an effect the other way counts as inactive or inconclusive.

SMILES	IL-1B inflam inh	HepG2 tox	TDP1 inh	DT40 TDP1 no CPT	TGFb SMAD3 inh	TDP1 cell CPT
O=C(COC(=O)c1ccccc1C(=O)c1ccc(Cl)c([N+](=O)[O-])c1)NC1CC1	-103*	16µM*	5%	16µM*	?	18µM*
O=C1CCCN1C(=O)CSc1nnnn1-c1ccccc1	11	-26%	0%	0%	7%	-9%
O=C(c1cc2ccccc2o1)N1CCN(C/C=C/c2ccccc2)CC1	-55*	-17%	5%[56.1 µM]	?	?	15µM*
Cc1cccc(N2CCN(C(=O)CCS(=O)(=O)c3ccc4c(c3)NC(=O)CO4)CC2)c1C	-11	-5%	1%	?	-23%	?
CC(=O)/C(=N/Nc1ccccc1)Sc1nnc(CCc2ccccc2)n1-c1ccccc1	-76*	-2%	2%	18µM*	-29%	12µM*
CC(=O)c1sc(N/N=C\c2cccc(Br)c2)nc1C	-66*	-27%	3%	?	-20%	?
CCOCCCNC(=O)Cn1nc(C)n2c(cc3cc(C)ccc32)c1=O	.	4%	1%	-9%	-18%	1%
CN(C)c1ccc(C(C(=O)NCC2CCCO2)N(Cc2ccco2)C(=O)c2snc(C(N)=O)c2N)cc1 (centres undefined)	-3	0%	.	?	-3%	?
Cc1cccc(C(=O)Nc2ccccc2OCc2cc(=O)n3cc(C)ccc3n2)c1	.	-8%	5%	?	3%	?
Cc1ccccc1NC(=O)CCC(=O)N/N=C/c1cc([N+](=O)[O-])ccc1O	23	-33%	3%	16µM*	-7%	?
COc1ccc(C(=O)N(CC(=O)Nc2sc(C)c(C)c2C(N)=O)C2CCCC2)cc1	6	6%	3%	?	4%	?
CC(C)(C)OC(=O)N1CCC(c2c(C(=O)NC3CC3)cnn2-c2ccccc2)CC1	37	-2%	0%	5%	0%	-3%
COc1ccc(S(=O)(=O)NCC2CCCN(Cc3ccc(O)cc3)C2)cc1 (centres undefined)	-1	-3%	4%	21%	3%	-7%
O=C1C=Cc2cccc3ccc(O)c1c23	?	-5%	.	15µM*	-2%	23µM*
N#Cc1ccccc1CSC1=NCCS1	-89*	8%	4%	-17%	6%	0%
COC(=O)NC(c1ccc2ccccc2c1)C(C(C)=O)C(=O)OC (centres undefined)	.	.	3%[21 µM]	.	.	.
Cc1cc2c(cc1C)-n1nnnc1C(N(C)Cc1ccccc1)C(=O)N2 (centres undefined)	8	.	.	15µM*	.	21µM*
Cc1ccc(-n2c(=O)c3c4c(sc3n(CC(=O)C(C)(C)C)c2=O)CCCCC4)cc1C	.	-21%	4%	?	?	?
CC(C)(C)c1cccc(Cn2nnc3ccccc32)c1O	-1	-39%	-11%	21µM*	?	29µM*
COc1cc(C(=O)NCc2nc(-c3ccc(Cl)cc3)no2)cc(OC)c1OC	.	-7%	2%	-19%	0%	6%
